According to PubChem BioAssay (NCATS):
Records with an inconclusive call do not appear. Activity calls are given as the source filed them. Calls follow the shape of the dose curve; as a rule, active = well fitted curve in the direction sought with a large enough effect; inconclusive = small, poorly fitted or top-dose-only effect, or another doubt; inactive = no such curve, though single readings can be large; an effect the other way counts as inactive or inconclusive.

Tests used:
[1] = qHTS of pediatric cancer cell lines to identify multiple opportunities for drug repurposing: Primary screen for BT-12 cells (AID 1347101); also: nearly all actives have a fitted effect of over 25% in size
Procedure, shortened: (§1)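 Cells (500-1,000/well) rested 5 h, then received compounds for 48 h; metabolically active cells were measured by CellTiter-Glo luminescence. Final concentrations spanned up to 46 µM (MIPE, 11-point) or 0.59 nM-46 µM (NPC, 8-point) in primary screens, 11-point in follow-ups.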

[2] = qHTS of pediatric cancer cell lines to identify multiple opportunities for drug repurposing: Primary screen for Rh18 cells (AID 1347102); also: nearly all actives have a fitted effect of over 65% in size
Procedure, shortened: (§2)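 Viability after 48 h compound treatment at 37C, 500-1,000 cells/well, read as ATP luminescence with CellTiter-Glo. Primary screens used 11-point (MIPE, 0.78 nM-46 µM) or 8-point (NPC, 0.59 nM-46 µM) final concentrations; follow-up screens used 11-point dilutions.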

[3] = qHTS of pediatric cancer cell lines to identify multiple opportunities for drug repurposing: Primary screen for OHS-50 cells (AID 1347103); also: nearly all actives have a fitted effect of over 40% in size
Procedure, shortened: as §1

[4] = qHTS of pediatric cancer cell lines to identify multiple opportunities for drug repurposing: Primary screen for RD cells (AID 1347104); also: nearly all actives have a fitted effect of over 55% in size
Procedure, shortened: (§3)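 Cells plated at 500-1,000/well in growth medium, compounds added after 5 h. MIPE tested at 11 points (from 0.78 nM), NPC at 8 points (from 0.59 nM). CellTiter-Glo luminescence after 48 h; concentration-response curves from primary screen.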

[5] = qHTS of pediatric cancer cell lines to identify multiple opportunities for drug repurposing: Primary screen for MG 63 (6-TG R) cells (AID 1347105); also: nearly all actives have a fitted effect of over 50% in size
Procedure, shortened: as §3

[6] = qHTS of pediatric cancer cell lines to identify multiple opportunities for drug repurposing: Primary screen for control Hh wild type fibroblast cells (AID 1347106);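 also: series mostly up to about 46 µM; a drop in luminescence marks cytotoxicity and a rise apparent proliferation; nearly all actives have a fitted effect of over 55% in size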
Procedure, shortened: as §2

[7] = qHTS of pediatric cancer cell lines to identify multiple opportunities for drug repurposing: Primary screen for Rh30 cells (AID 1347107); also: series mostly up to about 46 µM; nearly all actives have a fitted effect of over 75% in size
Procedure, shortened: as §2

[8] = qHTS of pediatric cancer cell lines to identify multiple opportunities for drug repurposing: Primary screen for Rh41 cells (AID 1347108);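 also: series mostly up to about 46 µM; luminescence drop marks cytotoxic hits; nearly all actives have a fitted effect of over 70% in size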
Procedure, shortened: as §3

Measured: outcome

C[C@H]1COc2c(C3(N)CC3)c(F)cc3c(=O)c(C(=O)O)cn1c23
inactive: all assays above

CCS(=O)(=O)CCn1c([N+](=O)[O-])cnc1C
inactive: all assays above

Cc1c(NC(=O)c2cccnc2)c(=O)n(-c2ccccc2)n1C
inactive: all assays above

Cc1[nH]c(C)c(Cl)c(=O)c1Cl
inactive: all assays above

O=S1(=O)OC(c2ccc(O)cc2)(c2ccc(O)cc2)c2ccccc21
inactive: all assays above

C[C@]1(Cn2ccnn2)[C@H](C(=O)O)N2C(=O)C[C@H]2S1(=O)=O
inactive: all assays above

Cc1cc(OI)c(C(C)C)cc1-c1cc(C(C)C)c(OI)cc1C
inactive: all assays above

CN1C(=O)CC(c2ccccc2)C1=O (centres undefined)
inactive: all assays above

C=CCSCC1Nc2cc(Cl)c(S(N)(=O)=O)cc2S(=O)(=O)N1 (centres undefined)
inactive: all assays above

CC(C)=CCC/C(C)=C/CO
inactive: all assays above

NCC1CCC(C(=O)Oc2ccc(CCC(=O)O)cc2)CC1 (centres undefined)
not listed: [5] | [8]
inactive: all other assays above

COc1ccccc1OC(=O)Oc1ccccc1OC
inactive: all assays above
